Consider 95 compounds from PubChem BioAssay AID1259370 (Center for Chemical Genomics, University of Michigan, 2018).

Out of some 94,000 compounds screened, about 680 (0.72%) were called active. No stated cut-off is given here; in the data, active means z-score above about 3.2; inactive means the rest. The entries come from a sample that favours actives as a whole.

This assay deals with M-phase inducer phosphatase 2 (Homo sapiens) + Cyclin-dependent kinase 2 (Homo sapiens) + Cyclin-A2 (Homo sapiens) (UniProt P30305+P24941+P20248). Briefly: primary biochemical HTRF screen for inhibition of M-phase inducer phosphatase 2 binding to cyclin-dependent kinase 2/cyclin A (AID 1259370). Particulars: HTRF CDC25B-CDK2/CyclinA binding, anti-His/anti-Flag; stronger effect = higher value.
As for `C=CCOc1ccc(C2C3=C(CCCC3=O)NC3=C2C(=O)CCC3)cc1`, the z-score is 15.9 (active).
Regarding `NC(=O)C1CCN(CC(O)COc2ccc(Cl)c(Cl)c2)CC1` (stereo not given), the z-score was -0.09 (inactive).
Turning to `Cc1nn(C(C)C(=O)NCc2ccco2)c(=O)c2cc3occc3n12` (stereo not given), the z-score was -0.04 (inactive).
Turning to `CC(C)n1c(=O)c2c3c(sc2n(Cc2ccccc2)c1=O)COC(C)(C)C3`, the z-score is -1.8 (inactive).
The same measure for `COc1cccc(OCC(O)Cn2c[n+](C)c3cc(C)c(C)cc32)c1` (stereo not given): 0.54 (inactive); for `CCCCn1c2ccccc2c2nc3ccccc3nc21`: 19.8 (active); for `CC1CCCC(NC(=O)c2cc3c(s2)-c2ccccc2OC3)C1C` (stereo not given): -0.62 (inactive).
The same measure for `Cc1cccc2c1Oc1nc(-c3ccccc3O)[nH]c(=O)c1C2`: -0.22 (inactive).
Next, `CCOC(=O)CNC(=O)N1CCCC1c1ccco1` (stereo not given): -1.79 (inactive); `CCOc1ccc(-c2cc(O)cc3sc(=O)oc23)cc1`: -1.8 (inactive).
Turning to `O=C1c2ccc3c4c(ccc(c24)C(=O)N1c1ccccc1)C(=O)N(c1ccccc1)C3=O`, the z-score is -2.52 (inactive).
Take `Cc1ccc(C)c(C(=O)CSc2n[nH]c(-c3ccco3)n2)c1`: the z-score is 8.74 (active).
Turning to `Cc1ccc(CSc2nc(-c3ccccc3)c(C#N)c(=O)[nH]2)cc1`, the z-score was -0.77 (inactive).
Next, `CCN1CCCC1CNC(=O)c1sc2nc(C)cc(C)c2c1-n1cccc1` (stereo not given): -0.15 (inactive).
The same measure for `Cc1c(C=O)c(=O)oc2c3c4c(cc12)CCCN4CCC3`: 16.4 (active); for `COc1ccc(OC)c(C2C(C#N)=C3N=C(N)c4ccccc4N3C3=C2C(=O)CCC3)c1` (stereo not given): 0.51 (inactive).
The same measure for `CCC1(C)Cc2ccccc2-c2[nH]c(=O)n(-c3ccccc3)c(=O)c21` (stereo not given): -2.42 (inactive).
Turning to `CCCc1nc2sc3c(OCC)ncnc3c2c2c1COC(C)(C)C2`, the z-score is 0.03 (inactive).
The same measure for `O=c1c(S(=O)(=O)c2ccc(Cl)cc2)c[nH]c2ccc(F)cc12`: 0.19 (inactive); for `Cc1cccc(N2CSC3=C(C#N)C(c4ccccc4C)CC(=O)N3C2)c1` (stereo not given): 3.61 (active).
In the case of `CCOC(=O)C(Sc1nc(N2CCOCC2)c2c(c1C#N)CC(C)(C)OC2)c1ccccc1` (stereo not given), the z-score was -1.85 (inactive).
On to `CCCc1nc(C)cc(N2CCOCC2)n1`, for which the z-score is -1.62 (inactive).
Next, `Cc1ccc(NS(=O)(=O)C2CCS(=O)(=O)C2)cc1Cl` (stereo not given): -1.16 (inactive); `O=C(COc1ccc2c3c(c(=O)oc2c1)CCC3)OC1CCCCC1`: -1.13 (inactive).
Next, `CCN1CCN(c2c(C(=O)c3ccccc3)cnc3cc4c(cc23)OCCO4)CC1`: 2.74 (inactive); `COc1ccc(C(=O)Oc2ccc3c(c2)oc(=O)c2ccccc23)cc1`: -0.65 (inactive); `N#CC1=C(N)OC2=C(C(=O)CCC2)C1c1cccc(O)c1` (stereo not given): -0.34 (inactive).
Next, `C=CCN(Cc1nc(-c2ccc(C)cc2)no1)S(=O)(=O)c1ccc(Br)cc1`: -1.17 (inactive); `COc1cccc(C2CC(=O)N3CN(c4ccc(Br)cc4)CSC3=C2C#N)c1` (stereo not given): 7.44 (active); `CCCc1c(C)nc2ncnn2c1Nc1ccc(CC)cc1`: -2.22 (inactive).
As for `Clc1ccc(C=NCc2cccnc2)c(Cl)c1`, the z-score is 0.36 (inactive).
Next, `Cc1cc(C)n(CCc2nc3c4ccccc4nc(SCC(=O)NCc4ccco4)n3n2)n1`: -1.06 (inactive); `Cc1cc(C)cc(NS(=O)(=O)c2ccc3c(c2)n(C)c(=O)n3C)c1`: -1.42 (inactive).
Next, `Cc1nc2cc(NCc3ccccn3)ccc2n1C`: 14.6 (active); `Cc1ccc(N(CC(=O)NC(C(C)C)C(C)C)S(C)(=O)=O)cc1Cl`: -1.52 (inactive); `COc1cc(NC(=O)c2nn3c(C(F)(F)F)cc(-c4cccs4)nc3c2Cl)cc([N+](=O)[O-])c1`: -3.72 (inactive).
The same measure for `CC(C)Cc1c(O)nc(SCC(=O)NCc2ccco2)[nH]c1=O`: 0.23 (inactive).
As to `CCSc1ncc(Cl)c(C(=O)Nc2nc(C)c(C(=O)OCC(C)C)s2)n1`, the z-score is -1.22 (inactive).
On to `COc1ccc(-c2noc(COc3cc(C)cc(C)c3C)n2)cc1OC`, for which the z-score was 1.44 (inactive).
The same measure for `CCN1CCCC1CNC(=O)c1nnc(CS(=O)(=O)c2ccccc2)o1` (stereo not given): 7.59 (active).
As for `CCC(C)NC(=O)C1=CC(c2cccs2)=NS(=O)(=O)N1C` (stereo not given), the z-score is -1.72 (inactive).
The same measure for `Cc1cc(C)cc(Nc2nccc(=O)[nH]2)c1`: -2.01 (inactive).
The same measure for `CC1=C(c2cccc(Br)c2)S(=O)(=O)N=C1Nc1ccccc1C`: -2.29 (inactive); for `CC12CC3(C)CC(C)(C1)CC(C(=O)NC(C)(C)CO)(C2)C3`: -1.12 (inactive); for `CCOC(=O)c1c(C)n(C)c2cc3c(cc12)OC(=O)C3(O)C(F)(F)F` (stereo not given): -2.18 (inactive).
Take `CCOC(=O)N1CCN(S(=O)(=O)c2ccc(-n3cnnn3)cc2)CC1`: the z-score is -0.58 (inactive).
The same measure for `CC(C)CC(=O)Nc1ccc2nsnc2c1`: -1.58 (inactive); for `Cn1c(=O)n(C)c2cc(S(=O)(=O)Nc3ccc(F)cc3)ccc21`: -0.14 (inactive); for `Cc1ccc(S(=O)(=O)c2nc(S(C)(=O)=O)sc2N2CCN(CCO)CC2)cc1`: -2 (inactive).
Next, `COCCCn1c(SC2CCOC2=O)nc2c(sc3ccccc32)c1=O` (stereo not given): -3.05 (inactive).
Take `Cc1ccc(Cn2c(=O)c(C#N)cc3c(=O)n4ccccc4nc32)cc1`: the z-score is -2.86 (inactive).
Next, `CC(C)CNc1cc(N2CCN(C)CC2)c2noc3c2c1C(=O)c1ccccc1-3`: -2.89 (inactive); `NC(=O)c1c(NC(=O)c2ccc(Br)o2)sc2c1CCCC2`: -10.5 (inactive); `CCC(C)N(CCNC(=O)Nc1cn(C)c(=O)c2ccccc12)Cc1ccco1` (stereo not given): 12.3 (active).
Next, `c1cc(CNCc2ccc3c(c2)OCO3)ccn1`: -0.83 (inactive).
The same measure for `CCN(CC)S(=O)(=O)c1nnc(NC(=O)C(C)C)s1`: -1.69 (inactive); for `Cc1nc2ccccc2nc1NO`: 1.05 (inactive).
As for `COc1ccc(OC)c(C2CC(=O)N3CN(c4ccccc4OC)CSC3=C2C#N)c1` (stereo not given), the z-score is 3.41 (active).
The same measure for `CC(C)S(=O)(=O)c1cscc1N/C=C(/C#N)C(=O)c1cccs1`: 8.41 (active); for `O=C(OCC1CCCO1)c1c(-c2ccccc2)c(-c2ccccc2)n[nH]c1=O` (stereo not given): -1.18 (inactive).
For the compound `CC(C)C(=O)Nc1sc2c(c1C(=O)O)CCCC2`, the z-score is -2.62 (inactive).
Regarding `O=C(NC1CCc2ccccc21)c1cc2c(s1)CCC2` (stereo not given), the z-score was -1.04 (inactive).
The same measure for `CC(C)CCNC(=O)C1CCC(CNc2c(N3CCC(C)CC3)c(=O)c2=O)CC1` (stereo not given): -0.9 (inactive); for `CCCCn1c(CCNC(=O)C(C)(C)C)nc2ccccc21`: 0.64 (inactive); for `Cc1nc(-n2cnc3ccccc32)c2c3c(sc2n1)CCC3`: -2.24 (inactive).
The same measure for `Cc1ccccc1-c1noc(CSc2nnc(-c3ccncc3)n2-c2ccccc2)n1`: -0.18 (inactive); for `O=C(Nc1ccc(O)c(-c2nc3ccccc3s2)c1)C(c1ccccc1)c1ccccc1`: -2.45 (inactive).
The same measure for `CC1CC(C)CN(C(=O)C(=O)c2c[nH]c3ccccc23)C1` (stereo not given): -1.24 (inactive); for `CCOC(=O)c1sc(NC(=O)c2cc3ccccc3o2)c(C(=O)OCC)c1C`: -1.55 (inactive).
For `Cn1c(=O)c2c(-c3cccc(Br)c3)n(C(CO)(CO)CO)cc2n(C)c1=O`, the z-score is 0.09 (inactive).
Consider `CCN(CC)c1nc2c(s1)C(=O)NCC(C)(C)C2`, for which the z-score was -0.63 (inactive).
Next, `COc1ccc(-n2cnc3cc(NCc4ccco4)ccc32)cc1`: -1.6 (inactive); `C=C1c2cc(OCC)ccc2NC(=O)N1c1ccc(Cl)cc1`: -0.12 (inactive).
Next, `Cc1ccccc1NC(=O)NCc1ccco1`: -0.44 (inactive).
Next, `N#Cc1c(-c2ccccc2)nc(SCCCCOc2ccc(Cl)cc2)[nH]c1=O`: 4.75 (active); `O=S(=O)(NCc1ccccc1)c1ccc(-c2ccc(S(=O)(=O)NCc3ccccc3)cc2)cc1`: -0.47 (inactive); `CN1CCN(c2cc(NCCCC(=O)O)c3c4c(onc24)-c2ccccc2C3=O)CC1`: 0.14 (inactive).
On to `O=C(/C=C/c1ccc(-c2ccccc2[N+](=O)[O-])o1)Nc1cc(Cl)c(Cl)cc1Cl`, for which the z-score was 3.71 (active).
The same measure for `Cc1cc(=O)nc2c3ccccc3n(CC(=O)NC3CCC(C)CC3)n12` (stereo not given): -1.08 (inactive).
For the compound `CCOC(=O)N1CCN(c2c(NCCN3CCN(c4cccc(Cl)c4)CC3)c(=O)c2=O)CC1`, the z-score was -2.84 (inactive).
Next, `O=C(/C=C/c1ccc(Cl)cc1)Nc1ccc(-c2nc3ccccc3o2)c(O)c1`: -2.66 (inactive).
Next, `N#Cc1c(-c2ccco2)cc(-c2ccc(Br)cc2)nc1N`: -0.1 (inactive); `COc1cc(C2CC(=O)N3CN(c4ccccc4)CSC3=C2C#N)ccc1O` (stereo not given): 0.52 (inactive); `CC(=O)Oc1cc2c(C(=O)N3CCN(c4ccccc4)CC3)c(C)oc2c2ccccc12`: 10.8 (active).
As for `O=C1C2N=NN(Cc3cccc(F)c3)C2C(=O)N1c1ccccc1` (stereo not given), the z-score is 0.2 (inactive).
The same measure for `O=C(CC1Oc2ccccc2NC1=O)NCc1ccco1` (stereo not given): -1.29 (inactive); for `CCOc1ccccc1Nc1nc2ccc(Cl)cc2n2nnnc12`: -2.08 (inactive).
The same measure for `Clc1ccc(N2CCCC2)nn1`: 0.42 (inactive).
Next, `CSC1=C(C#N)C(c2ccccc2C)CC(=O)N1` (stereo not given): -0.39 (inactive).
As to `COc1ccc(C(=O)CC2(O)C(=O)N(C(C)C)c3ccccc32)c(OC)c1` (stereo not given), the z-score is -1 (inactive).
Next, `O=C(CN1CCN(c2ccccn2)CC1)c1ccc2c(c1)CCN2`: -2.4 (inactive).
As for `O=C(c1cccnc1)N(c1cc2sc(=O)oc2c2ccccc12)S(=O)(=O)c1ccccc1`, the z-score was 12.3 (active).
Next, `O=C(O)C1CCCN(c2cnccn2)C1` (stereo not given): 0.23 (inactive); `CCC(C)NC(=O)C1CCN(C(=O)c2sccc2-n2cccc2)CC1` (stereo not given): -1.11 (inactive).
With `CCSc1nc2c(c(=O)[nH]1)C(c1ccc(OC)c(Br)c1)CC(=O)N2` (stereo not given), the z-score was -0.2 (inactive).
